Measured values published in PubChem BioAssay (NCATS).
Activity calls are given as the source filed them. A call without a number means that no potency is given here. The call rests on the fitted dose curve; in most records, active means well fitted inhibition curve with a large enough effect; inconclusive means small, poorly fitted or top-dose-only effect; inactive means flat fitted curve, though single readings scatter.

These compounds were tested on Nanoluciferase (engineered Oplophorus gracilirostris luciferase) (assay: Primary Nanoluciferase (NLuc) qHTS assay for identification of artifact compounds. (AID 1845222)). Conditions: NLuc-conditioned medium, Nano-Glo luminescence, 5 min; series mostly up to 54.1 µM.
Source text: PI: Alexander Tropsha Ph.D.
UNC Eshelman School of Pharmacy
University of North Carolina, Chapel Hill, North Carolina
Hits from high-throughput screening (HTS) of chemical libraries are often false positives due to their interference with the assay detection technology. In response to this problem, we generated the largest publicly available library of chemical liabilities and developed a free webtool to predict HTS artifacts, both of which are described herein. More specifically, we generated, curated, and integrated HTS datasets for thiol reactivity, redox activity, and luciferase (firefly and nano) activity. Using these curated datasets, we developed and validated several Quantitative Structure-Interference Relationship (QSIR) models to predict nuisance behavior. […] These models were employed for virtual profiling of the National Center for Advancing Translational Science's (NCATS) in-house library, and 256 compounds for each assay were selected for the experimental validation of nuisance behavior. The BA for these external predictions ranged from 58 to 78% for compounds within the applicability domains of the models. […] The models developed in this study, along with aggregation models previously developed by our group (SCAM Detective) were implemented in "Liability Predictor," an online tool which may be used as part of chemical library design or for triaging HTS hits. Both the models and the curated datasets are publicly available at https://liability.mml.unc.edu/.
SEQUENCE No. (e.g., 1, 2, 3, etc.); […] (e.g., Cells, Incubation, Reagent, etc.); VALUE; DESCRIPTION.
1; Reagent; 2 uL; Nanoluciferase media.
2; Compounds and control; 16 nL; Kalypsis pin tool (Wako USA) equipped with a 1536-well pin head.
4; Reagent; 2 uL; Luciferase enzyme.
6; Detection; Luminescence, ViewLux microplate reader.
NOTES (numbers refer to Sequence numbers above)
1. Medium was collected from the culture flasks of NLuc-expressing S16 cells (80% confluent) prior to cell plating, filtered through a 0.22um filter, and frozen at -20C prior to use. Media was diluted (1:55) and 2 uL was dispensed into all wells of a 1536-well assay plate (solid-bottom white plate; Greiner Bio One, Monroe, NC).
2. A Wako Pin-tool (Wako Automation, Richmond, VA) was used to transfer 16 nL of compounds (consisting of 7-plates in qHTS format, final concentration range 18.3 nM to 114 uM) or control Cilnidipine (final concentration range 623 nM to 80 uM).
3. 15 min. incubation at room temperature protected from light.
4. 2 uL of NLuc substrate (1:100 in Nano-Glo luciferase buffer; Nano-Glo luminescence assay, Promega, Madison, WI) was dispensed for a final assay volume of 4 uL.
5. Plates were centrifuged (121xg, 15 seconds) and incubated for 5 minutes.
6. Samples were read for luminescence on a ViewLux CCD imager (PerkinElmer). Data were normalized to no-enzyme (0% activity) and no-inhibitor (DMSO; 100%) controls and the resulting percent inhibition data were fitted to a 4-parameter Hill equation using NCATS in-house software.
`COCCCc1sc(-c2ccccc2)nc1C(=O)Nc1ccccc1-c1nc2cc(CN3CCCC3)cnc2s1` was tested, and the Potency was “inactive”.
For `CSC(=O)OCC1=C[C@@H]2OC(=O)C3=CO[C@@H](O[C@@H]4O[C@H](CO)[C@@H](O)[C@H](O)[C@H]4O)[C@H]1[C@@H]32`, the Potency was “inactive”.
In the case of `C=CCc1ccc(O[C@@H]2O[C@H](CO)[C@@H](O)[C@H](O)[C@H]2O)c(O[C@@H]2O[C@H](CO)[C@@H](O)[C@H](O)[C@H]2O)c1`, the Potency is reported as “inactive”.
`O=C(OC[C@H]1O[C@@H](Oc2ccccc2CO)[C@H](O)[C@@H](O)[C@@H]1O)c1ccccc1` was tested, and the Potency was “inactive”.
`CC1=C2CC3C(CCC3(C)O)C(C)(O)CC2OC1=O` (stereo not given) was tested, and the Potency was “inactive”.
For `CC(=O)OC1C(O)/C(C)=C\C2C(OC(=O)c3ccccc3)C(C)CC2(OC(C)=O)C(OC(C)=O)C(C)/C=C/C(C)(C)C1OC(C)=O` (stereo not given), the Potency was “inactive”.
`COC(=O)C1=COC(OC2OC(CO)C(O)C(O)C2O)C2C(C)C(OC(=O)/C=C/c3ccc(O)cc3)C(O)C12` (stereo not given) was tested, and the Potency was “inactive”.
In the case of `CC1(C)CC[C@]2(C(=O)O[C@@H]3O[C@H](CO)[C@@H](O)[C@H](O)[C@H]3O)CC[C@]3(C)C(=CCC4[C@@]5(C)CC[C@H](O[C@@H]6O[C@H](C(=O)O)[C@@H](O)[C@H](O)[C@H]6OC6OC(CO)C(O)C(O)C6O)C(C)(C)C5CC[C@]43C)[C@@H]2C1` (stereo not given in full), the activity, negative = inhibition is reported as 0.31% [at 11.6 µM] (inactive).
In the case of `Oc1ccc2c(-c3c(-c4ccccn4)nn4c3CCC4)ccnc2c1`, the Potency is reported as “inactive”.
For `CC1=C[C@@H]2[C@H]3[C@@H]4O[C@@](C)(CC[C@H]4O)[C@H]3CC(=O)[C@]23C(=O)N[C@@H](CC(C)C)[C@@H]3[C@@H]1C`, the Potency was “inactive”.
With `C=C(C)C1CCC2(C(=O)OC3OC(COC4OC(CO)C(O)C(O)C4O)C(OC4OC(C)C(O)C(O)C4O)C(O)C3O)CCC3(C(=O)O)C(CCC4C5(C)CCC(=O)C(C)(C)C5CCC43C)C12` (stereo not given) the activity, negative = inhibition was 3.95% [at 11.6 µM] (inactive).
`O=C(O)c1ccnc2cc(C(OCC3CCC(F)(F)CC3)c3ccccc3Cl)[nH]c12` (stereo not given) was tested, and the Potency was “inactive”.
In the case of `COC(=O)[C@]1(C)CCC[C@@]2(C)[C@@H]3CC[C@@H]4C[C@@]3(CC[C@@H]21)C[C@H]4C(=O)O`, the Potency is reported as “inactive”.
For `O=C(/C=C/c1ccc(O)cc1)OCC1OC(O)C(OC2OC(CO)C(O)C(O)C2O)C(O)C1O` (stereo not given), the Potency was “inactive”.
For `COC(=O)c1ccccc1O[C@@H]1O[C@H](CO[C@@H]2OC[C@@H](O)[C@H](O)[C@H]2O)[C@@H](O)[C@H](O)[C@H]1O`, the Potency was “inactive”.
In the case of `COC(=O)C1C(O)CCC2CN3CCc4c([nH]c5ccccc45)C3CC21` (stereo not given), the Potency is reported as “inactive”.
For `CC(C)c1ccc2c(c1)[C@H](O)CC1[C@@](C)(C(=O)O)CCC[C@]21C` (stereo not given in full), the Potency was “inactive”.
With `O=C(O)/C=C/c1ccc(O[C@@H]2O[C@H](CO)[C@@H](O)[C@H](O)[C@H]2O)cc1` the Potency was “inactive”.
In the case of `C/C(=C\CC/C(C)=C/CC[C@]1(C)CCc2cc(O)cc(C)c2O1)CC/C=C(\C)C(=O)O`, the Potency is reported as “inactive”.
With `C=C1CCC2C(C)(C)CC(O)CC2(C)C1CCC(C)CCOC(=O)CCC(=O)O` (stereo not given) the Potency was “inactive”.
With `CC(=O)c1[nH]cc(CCC(=O)O)c1CC(=O)O` the Potency was “inactive”.
For `C/C(=C\CO)CC/C=C(\C)C(=O)O[C@@H]1O[C@H](CO)[C@@H](O)[C@H](O)[C@H]1O`, the Potency was “inactive”.
For `O=C(/C=C/c1ccc(O)c(O)c1)O[C@H]1[C@@H]2C=CO[C@@H](O[C@@H]3O[C@H](CO)[C@@H](O)[C@H](O)[C@H]3O)[C@@H]2[C@@]2(CO)O[C@@H]12`, the Potency was “inactive”.
For `COC(=O)[C@H](O)[C@H]1C(C)(C)[C@H](OC(C)=O)[C@@]2(O)C(=O)[C@]1(C)C1CC[C@]3(C)C(CC(=O)O[C@H]3c3ccoc3)[C@]13O[C@@H]32` (stereo not given in full), the Potency was “inactive”.
For `Cc1onc(-c2c(Cl)cccc2Cl)c1CC(=O)NCc1ccc(OCC(F)(F)F)nc1`, the Potency was “inactive”.
In the case of `COc1ccc(/C=C/C(=O)N2CCCC2)cc1`, the Potency is reported as “inactive”.
For `C/C(=C\CCC(C)CCO)C(=O)OC[C@H]1O[C@@H](O[C@@H]2OC=C(C(=O)O)[C@H]3CC[C@](C)(O)[C@@H]23)C(O)[C@@H](O)C1O` (stereo not given in full), the Potency was “inactive”.
In the case of `COC(=O)C[C@H]1C(C)(C)[C@H](OC(=O)C(C)C)C2CC3=C4CC(=O)O[C@@H](c5ccoc5)[C@]4(C)CCC3[C@@]1(C)C2=O` (stereo not given in full), the Potency is reported as “inactive”.
`Cc1cc(-c2nncc3c(C(C)(C)C)c(OCc4ncnn4C)nn23)no1` was tested, and the Potency was “inactive”.
In the case of `CC1(C)C[C@H]2C=C(C=O)[C@]3(C(=O)O)C[C@]3(C)[C@H]2C1`, the Potency is reported as “inactive”.
With `C[C@@]1(O)[C@H](O)[C@@H](CO)O[C@H]1n1cnc2c(=O)[nH]c(N)nc21` the Potency was “inactive”.
For `Cc1cc(CO)c(O)c(C(=O)CC2CC(=O)NC(=O)C2)c1`, the Potency was “inactive”.
In the case of `FC(F)(F)c1nnc2c(Sc3ccccc3)nc3ccc(Cl)cc3n12`, the Potency is reported as “inactive”.
`CC(C)=CCC/C(C)=C/CO[C@@H]1O[C@H](CO[C@@H]2O[C@@H](CO)[C@H](O)[C@H]2O)[C@@H](O)[C@H](O)[C@H]1O` was tested, and the Potency was “inactive”.
With `CC(O)C(=O)/C=C/C=C/C(=O)OC1C=C2COC(=O)C2(O)C2(C)CCCC(C)(C)C12` (stereo not given) the Potency was “inactive”.
`O=C(O)c1ccnc(-c2cc(C(=O)NCCc3ccccc3)ccn2)c1` was tested, and the Potency was “inactive”.
With `C=C1CCC2C(C)(C)CCC[C@]2(C)[C@H]1CC/C(C)=C/C(=O)O` (stereo not given in full) the Potency was “inactive”.
With `COC1OC(O)C2(CCC3(O2)C(C)CC2OC(=O)C4(C)CCCC3(C)C24)C1O` (stereo not given) the Potency was “inactive”.
With `C=C1CCC2[C@](C)(CCC[C@]2(C)C(=O)O)[C@H]1CC/C(C)=C/C(=O)OC` (stereo not given in full) the Potency was “inactive”.
In the case of `CN(C)C(=O)C(O)C(Cc1ccccc1)NC(=O)c1cc2cc(Cl)ccc2[nH]1` (stereo not given), the Potency is reported as “inactive”.
